This is an account of results in PubChem BioAssay AID1942 (Johns Hopkins Ion Channel Center, 2009).

Each structure is given as a SMILES string. Hit rate of the full screen: of about 2,400 compounds, about 580 (24%) were called active.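 Rule for the calls: active = activity change at or above the mean plus 3 SD of buffer wells without dofetilide, per plate; inactive = the rest.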 Not all results are given here.

This test deals with Potassium voltage-gated channel subfamily KQT member 2 (Rattus norvegicus) (UniProt O88943). Briefly: KCNQ2 potentiation in CHO cells – cell-based, FluxOR thallium flux, counter-screen for hERG block protector project, confirmation (AID 1942).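 Note: normalized value minus buffer-control mean plus three SD of buffer wells.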 The following applies: FluxOR thallium flux fluorescence, at 10 µM, hits give high values. For orientation: The purpose of a counterscreen is to sort out artefacts and off-target activity.
Sequence of Potassium voltage-gated channel subfamily KQT member 2 (Rattus norvegicus) (O88943 whole entry, looked up): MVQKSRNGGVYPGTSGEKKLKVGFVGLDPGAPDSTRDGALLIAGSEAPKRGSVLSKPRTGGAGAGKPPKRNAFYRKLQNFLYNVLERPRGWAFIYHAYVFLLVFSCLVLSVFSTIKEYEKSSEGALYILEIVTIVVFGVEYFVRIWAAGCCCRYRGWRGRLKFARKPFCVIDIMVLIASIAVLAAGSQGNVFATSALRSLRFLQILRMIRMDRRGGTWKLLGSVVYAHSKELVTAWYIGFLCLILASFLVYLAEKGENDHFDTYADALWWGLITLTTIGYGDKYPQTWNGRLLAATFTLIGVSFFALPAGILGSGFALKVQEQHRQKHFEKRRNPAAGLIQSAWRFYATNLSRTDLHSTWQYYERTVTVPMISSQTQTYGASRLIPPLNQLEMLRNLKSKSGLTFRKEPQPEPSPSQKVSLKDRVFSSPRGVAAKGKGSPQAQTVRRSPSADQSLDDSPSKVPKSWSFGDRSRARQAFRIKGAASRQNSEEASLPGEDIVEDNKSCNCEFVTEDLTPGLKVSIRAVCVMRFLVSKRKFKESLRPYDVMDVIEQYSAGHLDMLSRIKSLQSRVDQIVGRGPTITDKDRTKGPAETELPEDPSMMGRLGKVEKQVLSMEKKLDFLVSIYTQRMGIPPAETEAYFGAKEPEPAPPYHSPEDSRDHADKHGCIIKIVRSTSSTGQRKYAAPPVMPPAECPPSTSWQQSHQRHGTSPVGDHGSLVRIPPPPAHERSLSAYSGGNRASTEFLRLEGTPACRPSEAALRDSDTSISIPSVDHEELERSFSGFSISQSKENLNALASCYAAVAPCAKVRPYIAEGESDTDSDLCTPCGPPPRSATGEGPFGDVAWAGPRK
Take `O=C(Nc1cccc(N=Cc2cc(Cl)cc(Br)c2O)c1)c1ccco1`: the activity change, less the hit threshold is 22.4% (active).

Turning to `CC(C1CC2CCC1C2)n1c(-c2cccs2)n[nH]c1=S` (stereo not drawn), the activity change, less the hit threshold was -7.9% (inactive).

Regarding `COc1ccccc1NC(=S)N1CCCc2ccccc21`, the activity change, less the hit threshold was -23.2% (inactive).

As to `Cc1ccsc1/C=C1/SC(=O)N(CC(=O)N2CCCC2)C1=O`, the activity change, less the hit threshold was -18.9% (inactive).

For the compound `O=C(NC(=S)Nc1nc(-c2cccc([N+](=O)[O-])c2)cs1)c1ccccc1Cl`, the activity change, less the hit threshold was -10.8% (inactive).

For the compound `Cc1csc2ncc(C(=O)N3c4ccccc4CC3C)c(=O)n12` (stereo not drawn), the activity change, less the hit threshold was -9.8% (inactive).

In the case of `Cc1ccc(C(=O)NNC(=S)NC(=O)c2ccc(Cl)cc2)cc1`, the activity change, less the hit threshold was -28.7% (inactive).

As to `CCC(=O)NC(c1cccs1)c1ccc2cccnc2c1O` (stereo not drawn), the activity change, less the hit threshold is -16.7% (inactive).

Turning to `CCOC(=O)C(=CNc1ccc(OC)cc1[N+](=O)[O-])C(=O)OCC`, the activity change, less the hit threshold is -13.9% (inactive).

As for `O=C(CSc1cccc2cccnc12)N/N=C/c1cccnc1`, the activity change, less the hit threshold was -18.6% (inactive).

On to `Fc1ccc(NC(=S)Nc2nccs2)cc1`, for which the activity change, less the hit threshold was 1.8% (active).

Take `C/C(N)=C(/C#N)C(=O)COC(=O)C1CCC(C(C)(C)C)CC1` (stereo not drawn): the activity change, less the hit threshold is -10% (inactive).

As for `O=C(NC(=S)N1CCN(c2nc(-c3ccccc3)cs2)CC1)c1cncc(Br)c1`, the activity change, less the hit threshold was 45.1% (active).

Consider `C/C(=N\NC(=S)Nc1c(C)cccc1C)c1cc2ccccc2o1`, for which the activity change, less the hit threshold was -16.4% (inactive).

As to `COC(=O)CSc1nnc(COc2ccc3ccccc3c2)o1`, the activity change, less the hit threshold is -16% (inactive).

For `Cc1ccc(-n2c(C)cc(C(=O)CN3CCOCC3)c2C)cc1`, the activity change, less the hit threshold is -12.8% (inactive).

For the compound `COC(=O)c1ccc(NC(=O)COC(=O)C2CC(=O)N(Cc3ccccc3)C2)cc1` (stereo not drawn), the activity change, less the hit threshold was -26.7% (inactive).

With `Cc1[nH]n2c(=O)cc(C(C)C)nc2c1-c1ccccc1`, the activity change, less the hit threshold was -3.3% (inactive).

For `COc1ccccc1/C=C1\SC(=S)N(NS(=O)(=O)c2ccc(C)cc2)C1=O`, the activity change, less the hit threshold was -24.5% (inactive).

For the compound `Cc1sc2nc(C(C)C)nc(SCC(=O)NCc3ccco3)c2c1C`, the activity change, less the hit threshold is 10.5% (active).

As to `CC(NC(=O)CCNC(=O)c1ccco1)c1ccc(F)cc1` (stereo not drawn), the activity change, less the hit threshold was -12.9% (inactive).

Take `c1cnc2c(Oc3ncnc4sccc34)cccc2c1`: the activity change, less the hit threshold is -17% (inactive).

In the case of `Cc1cc(=S)nc(-c2ccccn2)[nH]1`, the activity change, less the hit threshold was -4.4% (inactive).

`CCOC(=O)c1c(O)c2ccccc2n(C)c1=O`: the activity change, less the hit threshold is -10.3% (inactive).

In the case of `C=CCN1C(=O)C(Cc2ccc(OCC)cc2)SC1=Nc1ccc(C(=O)O)cc1` (stereo not drawn), the activity change, less the hit threshold was -15.5% (inactive).

In the case of `CCOc1ccccc1NC(=O)C(=O)CC(=O)c1cccc(OC)c1`, the activity change, less the hit threshold was -8.6% (inactive).

With `COc1ccc(-c2c(C#N)c(SCC(=O)c3cc4ccccc4oc3=O)nc(C)c2C(=O)Nc2ccccc2)cc1`, the activity change, less the hit threshold is -11.8% (inactive).

`Cc1nonc1CN(C)C(=O)c1ccc(OC2CCN(Cc3ccccn3)CC2)cc1`: the activity change, less the hit threshold was -5.7% (inactive).

On to `CCOC(=O)c1cccc(C(=O)Nc2nc3ccc(OC)cc3s2)n1`, for which the activity change, less the hit threshold is -15.8% (inactive).

Regarding `O=C(NC(=S)NC1CCCc2ccccc21)c1ccco1` (stereo not drawn), the activity change, less the hit threshold is 7% (active).

Turning to `CN(C(=S)NC(=O)c1ccc(Cl)cc1)C1CCCCC1`, the activity change, less the hit threshold was 4.8% (active).

In the case of `O=C(CCc1ccccc1Cl)Nc1ccc(S(=O)(=O)N2CCOCC2)cc1`, the activity change, less the hit threshold was -19.3% (inactive).

For `Cc1cccc(N=Cc2cc(Br)cc(Cl)c2O)c1`, the activity change, less the hit threshold is 30.4% (active).

Consider `O=C(NC(=S)N1CCc2ccccc21)c1ccccc1`, for which the activity change, less the hit threshold is 38.5% (active).

With `CN(C(=O)c1ccc(Cl)c(S(=O)(=O)N2CCOCC2)c1)c1ccccc1C(=O)O`, the activity change, less the hit threshold is -1.7% (inactive).

As for `CC(=O)OCC1O[C@@H](O[C@@H]2C[C@H]3C(C)(C)[C@H](OC(C)=O)CC[C@]3(C)[C@H]3CC[C@]45C[C@]4(CC[C@H]5[C@@H](C)C[C@@H](O)[C@H](O)C(C)(C)O)[C@@]32C)[C@H](O)[C@@H](O)[C@@H]1O` (stereo partly drawn), the activity change, less the hit threshold was 1% (active).

With `O=C(CS(=O)(=O)Cc1ccccc1)Nc1ccc(Cl)cn1`, the activity change, less the hit threshold is -21.6% (inactive).

With `Cc1ccc(/C=N/Nc2ccc(C(=O)O)cc2)o1`, the activity change, less the hit threshold is -9.1% (inactive).

In the case of `CCc1cc2cc(C)cc(C)c2[nH]c1=S`, the activity change, less the hit threshold was 2.1% (active).

Regarding `O=C(NC(=S)Nc1ccc(N2CCCCC2)cc1)c1ccco1`, the activity change, less the hit threshold is 45.9% (active).

`CS(=O)(=O)N(Cc1ccccc1)c1ccc(C(=O)Nc2ccc(C(N)=O)cc2)cc1`: the activity change, less the hit threshold was -23.7% (inactive).

As for `CCCCN1C(=O)/C(=C2/Sc3ccc(Cl)cc3N2CC)SC1=S`, the activity change, less the hit threshold was -27.6% (inactive).

With `CC(C)=CC(=O)OCC(=O)Nc1ccc(SC(F)F)cc1`, the activity change, less the hit threshold was -15.7% (inactive).

Take `CC(C)(C)c1ccc(C(=O)CC(=O)c2cc(Cl)ccc2O)cc1`: the activity change, less the hit threshold is -11.6% (inactive).

With `CC(C)(C)n1nnnc1C(c1cc2cc3c(cc2[nH]c1=O)OCCO3)N1CCSCC1` (stereo not drawn), the activity change, less the hit threshold was -17.4% (inactive).

With `COC(=O)C1=NN(C(=O)c2ccc(Cl)cc2)C(O)(c2ccccc2)C1` (stereo not drawn), the activity change, less the hit threshold is 76.9% (active).

In the case of `Cc1sc2nc[nH]c(=S)c2c1-c1ccccc1`, the activity change, less the hit threshold is 41.3% (active).

`O=C(Nc1ccc(Cl)cc1)Nn1cnnc1`: the activity change, less the hit threshold was -22.2% (inactive).

As to `CCOC(=O)C1CCCN(C(=S)NC(=O)/C=C/c2ccc(F)cc2)C1` (stereo not drawn), the activity change, less the hit threshold is -20.7% (inactive).

Turning to `CC(C)Nc1nc(SCC(N)=O)nc(N2CCOCC2)n1`, the activity change, less the hit threshold is -13.5% (inactive).

Regarding `COc1ccc(C(=O)CC(=O)C(=O)Nc2ccc(C)c(C)c2)cc1`, the activity change, less the hit threshold is -11.4% (inactive).

Take `O=C(O)CCCn1cc(NC(=O)COc2ccc(F)cc2)cn1`: the activity change, less the hit threshold is -25.3% (inactive).

Take `COc1nccnc1NS(=O)(=O)c1ccc(NC(=S)NC(=O)c2ccccc2F)cc1`: the activity change, less the hit threshold was -13.5% (inactive).

For the compound `O=S(=O)(NCc1ccc(Cl)cc1Cl)c1ccc(N2CCOCC2)nc1`, the activity change, less the hit threshold is -15% (inactive).

As to `COc1ccccc1C(=O)NC(=S)NNC(=O)c1sc2ccccc2c1Cl`, the activity change, less the hit threshold was 77% (active).

Take `O=C1C=C(NCCN2CCOCC2)C(=O)c2cnccc21`: the activity change, less the hit threshold is -10.1% (inactive).

In the case of `CCOC(=O)c1c(-c2ccc(C)o2)csc1NC(=S)NC(=O)N(C)C`, the activity change, less the hit threshold was 24.3% (active).

For the compound `CCOC(=O)C1=NN(C(=O)c2cccc(Br)c2)C(O)(C(C)(C)C)C1` (stereo not drawn), the activity change, less the hit threshold is 87.6% (active).
